# In PubChem BioAssay AID1159580 (chemical genetic matrix, 2015):
# Screen size: about 5,500 compounds; about 2,000 (36%) were called active. Inconclusive results (about 18%) are left out. Some of the results follow. A number with no mark means an inactive call. Rule as the data show it: active = normalized growth mostly below about 0.91 (no sharp cut-off); inconclusive = no clear call, values can overlap the other calls; inactive = mostly above about 0.92.
# Assay: chemical genetic growth profiling, strain panel (AID 1159580);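 also: tested at 20 µM; growth read once vehicle control cultures reached saturation at 30 °C; 1 = growth at the plate median or of vehicle wells; lower values mean less growth of the strain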
# Conditions: S. cerevisiae deletion strains, growth OD
structure (smiles),measurement,setting,value
CCCCC/C=C\C/C=C\C/C=C\C/C=C\CCCC(=O)O,normalized growth,"locus YAL013W, strain DEP1, hits give low values",0.987
same,normalized growth,"locus YAL021C, strain ccr4, hits give low values",0.986
same,normalized growth,"locus YAL026C, strain drs2, hits give low values",0.831 (active)
same,normalized growth,"locus YAL030W, strain snc1, hits give low values",0.978
same,normalized growth,"locus YBL061C, strain skt5, hits give low values",0.962
same,normalized growth,"locus YBR009C, strain hhf1, hits give low values",0.952
same,normalized growth,"locus YBR021W, strain FUR4, hits give low values",0.95
same,normalized growth,"locus YBR023C, strain chs3, hits give low values",0.963
same,normalized growth,"locus YBR171W, strain sec66, hits give low values",0.979
same,normalized growth,"locus YBR229C, strain ROT2, hits give low values",0.994
same,normalized growth,"locus YBR231C, strain swc5, hits give low values",0.975
same,normalized growth,"locus YBR279W, strain paf1, hits give low values",0.976
same,normalized growth,"locus YCL011C, strain gbp2, hits give low values",0.971
same,normalized growth,"locus YCL016C, strain dcc1, hits give low values",0.974
same,normalized growth,"locus YCL029C, strain bik1, hits give low values",0.986
same,normalized growth,"locus YCL061C, strain MRC1, hits give low values",0.975
same,normalized growth,"locus YCL069W, strain vba3, hits give low values",0.969
same,normalized growth,"locus YCR088W, strain abp1, hits give low values",0.975
same,normalized growth,"locus YDL005C, strain med2, hits give low values",0.984
same,normalized growth,"locus YDL035C, strain GPR1, hits give low values",0.953
same,normalized growth,"locus YDL040C, strain nat1, hits give low values",0.97
same,normalized growth,"locus YDL074C, strain BRE1, hits give low values",0.916
same,normalized growth,"locus YDL101C, strain DUN1, hits give low values",0.989
same,normalized growth,"locus YDL134C, strain PPH21, hits give low values",0.984
same,normalized growth,"locus YDL185W, strain tfp1, hits give low values",0.974
same,normalized growth,"locus YDL192W, strain arf1, hits give low values",0.965
same,normalized growth,"locus YDR001C, strain nth1, hits give low values",0.972
same,normalized growth,"locus YDR069C, strain doa4, hits give low values",0.993
same,normalized growth,"locus YDR101C, strain arx1, hits give low values",0.968
same,normalized growth,"locus YDR137W, strain rgp1, hits give low values",0.846 (active)
same,normalized growth,"locus YDR150W, strain NUM1, hits give low values",0.99
same,normalized growth,"locus YDR159W, strain sac3, hits give low values",0.926
same,normalized growth,"locus YDR162C, strain NBP2, hits give low values",0.967
same,normalized growth,"locus YDR195W, strain ref2",1.01
same,normalized growth,"locus YDR297W, strain sur2, hits give low values",0.972
same,normalized growth,"locus YDR318W, strain mcm21, hits give low values",0.957
same,normalized growth,"locus YDR334W, strain swr1, hits give low values",0.969
same,normalized growth,"locus YDR335W, strain msn5, hits give low values",0.971
same,normalized growth,"locus YDR388W, hits give low values",0.979
same,normalized growth,"locus YDR392W, strain spt3, hits give low values",0.474 (active)
same,normalized growth,"locus YDR502C, strain sam2, hits give low values",0.977
same,normalized growth,"locus YEL003W, strain gim4, hits give low values",0.975
same,normalized growth,"locus YEL037C, strain rad23, hits give low values",0.974
same,normalized growth,"locus YEL061C, strain CIN8 (second series), hits give low values",0.966
same,normalized growth,"locus YEL061C, strain CIN8, hits give low values",0.982
same,normalized growth,"locus YER015W, strain faa2, hits give low values",0.973
same,normalized growth,"locus YER016W, strain bim1, hits give low values",0.978
same,normalized growth,"locus YER110C, hits give low values",0.976
same,normalized growth,"locus YER111C, strain swi4, hits give low values",0.963
same,normalized growth,"locus YER155C, strain BEM2 (second series), hits give low values",0.746 (active)
same,normalized growth,"locus YER155C, strain BEM2, hits give low values",0.984
same,normalized growth,"locus YER167W, strain BCK2, hits give low values",0.945
same,normalized growth,"locus YFR010W, strain ubp6, hits give low values",0.974
same,normalized growth,"locus YGL078C, strain dbp3, hits give low values",0.951
same,normalized growth,"locus YGL086W, strain mad1, hits give low values",0.976
same,normalized growth,"locus YGL167C, strain pmr1, hits give low values",0.958
same,normalized growth,"locus YGL173C, strain kem1, hits give low values",0.96
same,normalized growth,"locus YGL227W, strain vid30, hits give low values",0.988
same,normalized growth,"locus YGL240W, strain doc1, hits give low values",0.963
same,normalized growth,"locus YGL248W, strain PDE1, hits give low values",0.985
same,normalized growth,"locus YGL253W, strain hxk2, hits give low values",0.974
same,normalized growth,"locus YGR078C, strain PAC10, hits give low values",0.945
same,normalized growth,"locus YGR135W, strain pre9, hits give low values",0.971
same,normalized growth,"locus YGR229C, strain SMI1, hits give low values",0.877
same,normalized growth,"locus YGR252W, strain gcn5, hits give low values",1.01
same,normalized growth,"locus YHR013C, strain ard1, hits give low values",0.855
same,normalized growth,"locus YHR027C, strain rpn1, hits give low values",0.981
same,normalized growth,"locus YHR030C, strain SLT2, hits give low values",0.97
same,normalized growth,"locus YHR079C, strain IRE1 (second series), hits give low values",0.967
same,normalized growth,"locus YHR094C, strain hxt1, hits give low values",0.947
same,normalized growth,"locus YHR129C, strain ARP1, hits give low values",0.992
same,normalized growth,"locus YHR142W, strain chs7, hits give low values",0.931
same,normalized growth,"locus YHR200W, strain rpn10, hits give low values",0.987
same,normalized growth,"locus YIL066C, strain RNR3, hits give low values",0.977
same,normalized growth,"locus YIL073C, strain SPO22, hits give low values",0.862
same,normalized growth,"locus YIR030C, strain dcg1, hits give low values",0.985
same,normalized growth,"locus YJL092W, strain hpr5, hits give low values",0.978
same,normalized growth,"locus YJL095W, strain BCK1 (second series), hits give low values",0.972
same,normalized growth,"locus YJL095W, strain BCK1, hits give low values",0.92
same,normalized growth,"locus YJL115W, strain asf1, hits give low values",0.97
same,normalized growth,"locus YJL129C, strain trk1, hits give low values",0.929
same,normalized growth,"locus YJL134W, strain LCB3, hits give low values",1.02
same,normalized growth,"locus YJL154C, strain vps35, hits give low values",0.979
same,normalized growth,"locus YJL164C, strain tpk1, hits give low values",0.97
same,normalized growth,"locus YJL166W, strain qcr8, hits give low values",0.959
same,normalized growth,"locus YJL168C, strain set2, hits give low values",0.986
same,normalized growth,"locus YJL187C, strain SWE1 (second series), hits give low values",0.983
same,normalized growth,"locus YJL187C, strain SWE1, hits give low values",0.978
